# The list is not random: actives were taken first. Their share in the collection is about 32%.
# PostGolgi yeast: growth inhibition of a yeast mutant, post-Golgi transport screen; post-Golgi transport phenotypic cell assay; inhibition, % at 10 µM; hit rate 0.9% among 98,000;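 further: yeast cells grown in 1536-well plates; yeast grown about 18 h at 30C before absorbance read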
# CYP2C19 inhib: inhibitors of human CYP2C19. P33261. CYP2C19 Supersomes, luciferin-H EGE luminescence, 30 min. inhibition, % at 5 µM. hit rate 21% among 96,000;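 active means CYP2C19 inhibition above a set limit at 5 µM in the primary screen, cut at about 50% in these data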;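 further: plate controls were negative control wells for no effect and 2.5 mM tranylcypromine positive control for full effect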
# Target sequence (P33261 whole entry, looked up): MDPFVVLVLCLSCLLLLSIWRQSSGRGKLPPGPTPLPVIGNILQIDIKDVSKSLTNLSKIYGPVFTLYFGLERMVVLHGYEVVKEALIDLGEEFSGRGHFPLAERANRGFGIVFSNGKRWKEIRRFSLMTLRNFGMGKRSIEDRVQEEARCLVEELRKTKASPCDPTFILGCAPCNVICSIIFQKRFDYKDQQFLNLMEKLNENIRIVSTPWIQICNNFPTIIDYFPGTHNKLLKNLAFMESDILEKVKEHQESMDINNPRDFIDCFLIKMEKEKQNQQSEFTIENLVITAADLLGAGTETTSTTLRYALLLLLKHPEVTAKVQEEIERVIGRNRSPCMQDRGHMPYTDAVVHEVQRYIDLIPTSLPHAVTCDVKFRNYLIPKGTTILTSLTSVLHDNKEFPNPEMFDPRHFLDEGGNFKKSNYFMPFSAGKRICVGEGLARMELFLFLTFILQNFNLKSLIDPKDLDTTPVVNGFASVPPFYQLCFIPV
# CYP2C19 activ: cytochrome P450 2C19 (human) activation | 96,000 tested, under 10 active | activation factor at 5 µM | recombinant CYP2C19, luciferin-H EGE luminescence; stronger effect = higher value; 0 = fully inhibited enzyme, 1 = untreated enzyme;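 active means activation factor of at least 2 at 5 µM in the primary screen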;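 further: 0 = wells with 2.5 mM tranylcypromine and 1 = vehicle-only wells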
# CYP2C9 inhib: inhibitors of human CYP2C9. P11712. CYP2C9 Supersomes, luciferin-H conversion, luminescence. inhibition, % at 5 µM. hit rate 20% among 96,000. AID 777;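 active means blocking of liver enzyme CYP2C9 beyond about 50% at 5 µM, limit read from the data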
# CYP2C9 act: increases human cytochrome P450 2C9 activity | activation factor at 5 µM | recombinant CYP2C9, luciferin-H conversion, luminescence; stronger effect = higher value; factor 1 = untreated enzyme, 0 = blocked | P11712 | hit rate 1.4% among 96,000;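 active means activation factor of 2 or more for CYP2C9 at a 5 µM dose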;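 further: 0 = sulfaphenazole-blocked wells and 1 = vehicle-only wells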
# PostGolgi ctrl: growth of the yeast control strain, post-Golgi counter-screen. efflux-deficient yeast background strain, growth absorbance A615, 16 h. inhibition, % at 10 µM. hit rate 5% among 98,000. AID 738
# * = called active by the depositor; x = no result given. Unless noted, no stated cut-off is given here; in the data, active means inhibition above about 30%; inactive means the rest.
SMILES,PostGolgi yeast,CYP2C19 inhib,CYP2C19 activ,CYP2C9 inhib,CYP2C9 act,PostGolgi ctrl
CC(=O)Oc1c(C)cc(O)c2ccccc12,4,62*,0.4,19,0.8,19
COc1cccc(C2=NOC(C(=O)NCCCn3ccnc3)C2)c1 (stereo not given),6,95*,0,82*,0.2,22
COc1ccc(S(=O)(=O)N(CCCN2CCCC2=O)Cc2cc3c(C)cc(C)cc3[nH]c2=O)cc1,0,65*,0.3,94*,0.1,2
Cc1ccc(N2C(=O)SC(N(CC(=O)O)c3cccc(C)c3)C2=O)cc1 (stereo not given),1,6,0.9,0,1,-9
Cc1cc(NC(=O)c2cc(-c3ccccc3)on2)n(-c2ccccc2)n1,0,-22,1.2,-12,1.1,1
C=CCOC(=O)C1=C(C)OC(N)=C(C#N)C1c1ccoc1 (stereo not given),-5,82*,0.2,34,0.7,6
COC(=O)c1ccc(CSc2nc3ccccc3c(=O)n2Cc2ccco2)o1,-7,97*,0,100*,0,34*
COc1ccc(CCNC(=O)CSc2nc(-c3ccco3)cc(C(F)(F)F)n2)cc1,-3,58*,0.4,69*,0.3,13
CCC(=O)Nc1nc2ccccc2n1CCN1CCOCC1,-5,1,1,4,1,2
CN1CCN(S(=O)(=O)c2ccc3c4c(cccc24)C(=O)N3)CC1,-1,55*,0.4,-88,1.9,12
CCc1ccc(OCC(=O)NC(=S)Nc2ccc(F)cc2)c(Br)c1,5,6,0.9,2,1,-4
CCN(CC)c1ccc2cc(C(C)=O)c(=O)oc2c1,1,12,0.9,-10,1.1,6
CC(=O)N(CCN(C(C)=O)c1ccccc1)c1ccccc1,-4,73*,0.3,-21,1.2,-3
Cn1c(=O)c(C(=O)CSc2nnc(Nc3ccccc3)s2)c(N)n(Cc2ccccc2)c1=O,0,3,1,72*,0.3,-4
COc1ccccc1NC(=O)CSc1nc(O)cc(=O)n1-c1ccccc1OC,-3,1,1,-13,1.1,35*
CCOC(=O)c1sc(C)c2c1NC(C)(c1ccccc1)NC2=O (stereo not given),2,18,0.8,68*,0.3,22
CCc1nnc(NC(=O)c2ccc(N(C)S(=O)(=O)c3ccccc3)cc2)s1,-3,x,x,x,x,2
CN(C)CCCCNCCCNC(=O)/C=N\O,0,-8,1.1,-12,1.1,22
COc1cc(/C=C2\SC(=S)N(Nc3ncc(C(F)(F)F)cc3Cl)C2=O)ccc1O,8,54*,0.5,52*,0.5,13
O=C(N=C1SCC(=O)N1c1ccccc1)c1ccco1,-3,51*,0.5,16,0.8,0
CCOC(=O)c1oc2cc(O)ccc2c(=O)c1-c1csc(C)n1,4,-9,1.1,4,1,-1
COc1cccc(C(=O)O/N=C/c2ccc(Sc3ccc(C)cc3)nc2)c1,-4,10,0.9,19,0.8,11
c1ccc(N2CCN(c3ncccn3)CC2)cc1,0,29,0.7,26,0.7,2
O=c1[nH]c(CN2CCCCC2)nc2ccccc12,-17,-10,1.1,-14,1.1,17
COc1ccc(S(=O)(=O)Oc2ccc3c(c2)O/C(=C\c2cccnc2)C3=O)cc1,6,75*,0.3,92*,0.1,16
SMILES,PostGolgi yeast,CYP2C19 inhib,CYP2C19 activ,CYP2C9 inhib,CYP2C9 act,PostGolgi ctrl
O=C(Cn1nnc(-c2ccccc2NC(=O)c2ccco2)n1)NC1CCCCC1,-4,26,0.7,64*,0.4,9
Cc1ccc(S(=O)(=O)Nc2c(C)nn(C)c2C)cc1,-3,79*,0.2,5,1,-7
C=CCOc1c(Br)cc(CNc2ccc(NC(=O)C(C)C)c(OC)c2)cc1OC,-1,61*,0.4,46,0.5,1
CCOC(=O)CSc1nc2c(sc3ccccc32)c(=O)n1CCCN1CCOCC1,10,25,0.7,55*,0.4,10
C(=C1/CCCC2=C1Nc1ncnn1C2c1ccccc1)/c1ccccc1 (stereo not given),0,49,0.5,25,0.7,26
O=C(c1ccco1)N1CCN(C(=O)c2cc3sccc3n2Cc2ccccc2)CC1,8,20,0.8,89*,0.1,3
O=C(CCN1C(=O)c2ccccc2C1=O)N1CCCCCC1,3,4,1,-23,1.2,9
O=C(COc1ccc(/C=N/NS(=O)(=O)c2ccccc2)cc1)Nc1ccc(F)cc1,-1,17,0.8,65*,0.4,1
O=C1CSC(c2ccncc2)N1Cc1ccco1 (stereo not given),3,18,0.8,22,0.8,9
CCOC(=O)CSC1=C(C#N)C(c2ccc3c(c2)OCO3)CC(=O)N1 (stereo not given),0,32,0.7,6,0.9,0
COc1ccc(-c2nc(-c3ccc(NC(=O)c4ccc(Br)o4)cc3)no2)cc1OC,0,29,0.7,37,0.6,-1
COC(=O)c1cc(Br)c(=O)n(CCN2CCCC2)c1,11,7,0.9,4,1,26
Cc1csc(NC(=O)CSc2ncnc3c2cnn3-c2ccccc2Cl)n1,1,90*,0.1,90*,0.1,32*
N#CCCN/N=C(/Cc1nc2ccccc2[nH]1)c1cccc(Cl)c1,-11,86*,0.1,63*,0.4,-2
O=C(CCN1C(=O)c2ccccc2C1=O)NC(=S)Nc1cccc(Cl)c1,9,26,0.7,42,0.6,20
COc1ccc(C(c2nnnn2Cc2ccc(F)cc2)N2CCN(c3ccccc3)CC2)cc1 (stereo not given),7,22,0.8,27,0.7,37*
COc1ccc(C(=O)/C=C2\NCC3c4ccccc4CCN3C2=O)cc1 (stereo not given),-7,-1,1,-20,1.2,14
Cc1ccc(Nc2cc(=O)[nH]c(=O)[nH]2)c(C)c1,-3,1,1,-13,1.1,-5
Cc1cc(=O)n2nc(N3CCC(C(=O)NCc4cccnc4)CC3)sc2n1,3,0,1,6,0.9,-2
COC(=O)c1ccc(C)c(NC(=O)CCSc2ccccc2)c1,-3,29,0.7,55*,0.4,3
COc1ccc(C(=O)NC2CCN(C(=S)Nc3cc(C)ccc3C)CC2)cc1,16,0,1,-10,1.1,-3
Cn1c(SCC(=O)NC2CCCC2)nnc1-c1ccc(S(=O)(=O)N2CCOCC2)cc1,-9,-4,1,-5,1.1,5
Cc1noc(C)c1COc1cccc(C(=O)Nc2ccc(OCc3ccccc3)cc2)c1,0,62*,0.4,73*,0.3,1
Cc1c(NC(=O)C23CC4CC(CC(C)(C4)C2)C3)c(=O)n(-c2ccccc2)n1C,7,-12,1.1,-18,1.2,8

# Assay outcomes as filed in PubChem.
